From PubChem BioAssay (NCATS)
Records with an inconclusive call do not appear. The source made the active and inactive calls. Unless noted, calls come from the whole dose curve; as a rule, active = well fitted curve in the direction sought with a large enough effect; inconclusive = small, poorly fitted or top-dose-only effect, or another doubt; inactive = no such curve, though single readings can be large; an effect the other way counts as inactive or inconclusive.

Columns and labels:
[1] = biological target: Lysosomal acid glucosylceramidase (Homo sapiens) (UniProt P04062); assay: Glucocerebrosidase-p2 (AID 348; in the data active = potency below about 10 µM; note: potency is the fitted concentration of half-maximal effect); conditions: purified GBA, blue fluorogenic substrate, 40 min
Summary of the method: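 Normal human glucocerebrosidase (0.2 nM) with blue fluorogenic substrate (80 uM final) in citrate/phosphate pH 5.9 with 10mM sodium taurocholate, 0.01% tween-20; 40 min RT, NaOH/glycine stop; fluorescence Ex 365/Em 440; AC50 from a titration from 0.6 nM upwards.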

[2] = AP1 Signaling Pathway (AID 357; active = well fitted curve in either direction with a large enough effect, not every such curve was filed as active;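 note: ME-180 reporter cells stimulated with EGF at its EC50 level; % is set by controls: 0 for no effect and ±100 for the full control effect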); conditions: ME-180 AP-1-bla reporter, EGF-induced, beta-lactamase ratio, 5 h; at 7.69 µM (top of the series) unless noted
Summary of the method: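 Beta-lactamase reporter under AP-1 response element, ME-180 background. Stimulus: EC50 EGF. Compound exposure 5 h, 37 °C. Detection: CCF4, 2.5 h RT, 460/530 nm. Values: AC50 from titration.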

[3] = biological target: Cytochrome P450 1A2 (Homo sapiens) (UniProt P05177); assay: p450-cyp1a2 (AID 410; calls by dose curve; note: potency is the fitted concentration of half-maximal effect)
Summary of the method: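 Read-out is luminescence from luciferin produced by CYP1A2 demethylation of Luciferin-ME (100uM, at Km). Detection reagent stopped the 60 min NADPH-dependent reaction; signals were normalized to 57 uM furafylline.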

[4] = NFAT Signaling Pathway (AID 444; active = well fitted curve in either direction with a large enough effect, not every such curve was filed as active;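 note: carbachol stimulus at about its EC50 of 1 µM final; % is set by controls: 0 for no effect and ±100 for the full control effect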); conditions: Jurkat NFAT-bla M1, carbachol, beta-lactamase ratio, 5 h; at 7.69 µM (top of the series) unless noted
Summary of the method: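 Jurkat cells with NFAT-driven β-lactamase reporter and co-expressed M1 receptor, stimulated with carbachol (final 1 uM, ~EC50), compound titration, 5 h at 37 °C. CCF4 loaded 1 h at RT; 460/530 nm ratio gave %activity and AC50.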

[5] = Stat Signaling Pathway (AID 446; active = well fitted curve in either direction with a large enough effect, not every such curve was filed as active;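 note: ME-180 cervical cancer cells given 40 pM IL-6 alongside compound; SIE-controlled beta-lactamase reporter measured as 460/530 nm FRET emission ratio; % is set by controls: 0 for no effect and ±100 for the full control effect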); conditions: ME-180 SIE beta-lactamase reporter, IL-6 stimulated, 5 h; at 7.69 µM (top of the series) unless noted
Summary of the method: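 Emission at 460 and 530 nm (excitation 405 nm) reports SIE-controlled beta-lactamase in ME-180 cells. Cells received compound with 40 pM IL-6 for 5 hrs at 37 C; data scaled between 300 pM IL-6 and 125 nM JAK-inhibitor controls.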

[6] = biological target: Glucocorticoid receptor (Homo sapiens) (UniProt P04150); assay: GR-GFP Redistribution (AID 450;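 active = compounds whose dose series gives a full or clear partial fitted curve of increased nuclear translocation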; note: potency is the fitted concentration of half-maximal effect); conditions: U2OS GR-GFP nuclear translocation, laser cytometry, 2 h
[7] = biological target: Glucocorticoid receptor (Homo sapiens) (UniProt P04150); assay: GR-EFC Redistribution (AID 451; calls by dose curve; note: potency is the fitted concentration of half-maximal effect); conditions: CHO-K1 GR-EFC translocation, beta-gal luminescence, 2 h
Summary of the method: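 CHO-K1 cells expressing nuclear EA and GR-ED fragments of b-gal; compounds titrated up to 46 uM final, 2 h at 37 C. GR nuclear translocation read as complemented b-gal luminescence after 1 h RT detection.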

[8] = biological target: Mitogen-activated protein kinase 10 (Mus musculus) (UniProt Q61831); assay: JNK3 AlphaScreen Assay (AID 530; active = well fitted curve in either direction with a large enough effect, not every such curve was filed as active;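 note: kinase came from lysate of stimulated human HepG2 cells; signal reports phosphorylation of biotinylated GST-cJun 1-79 at Ser73 with 10 µM ATP; % is set by controls: 0 for no effect and ±100 for the full control effect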)
Summary of the method: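 HepG2 lysate (IL-1b/TNFa pre-activated) + biotin-GST-cJun 1-79 + anti-pSer73 cJun; cpd titration, 15 min RT; ATP 10 uM start; Tris pH 7.6, MgCl2, DTT, vanadate; beads in EDTA buffer; AlphaScreen.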

[9] = biological target: 3',5'-cyclic-AMP phosphodiesterase 4B (Homo sapiens) (UniProt Q07343); assay: qHTS Assay for Inhibitors of PDE-IV (AID 607; active = well fitted activation curve with a large enough effect in the main read-out, with a control signal flat, not every such curve was filed as active; note: % of control where 0% means no effect)
Summary of the method: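 The readout is membrane depolarisation from a cAMP-sensing CNG channel, detected with a potential dye at ex 535/em 590. Cells were HEK293-derived (endogenous PDE-IV) at 1000 cells/well, titrated up to 22.9 uM final.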

[10] = biological target: Cytochrome P450 3A4 (Homo sapiens) (UniProt P08684); assay: qHTS Assay for Inhibitors and Substrates of Cytochrome P450 3A4 (AID 884); note: nearly all actives have a fitted effect of over 50% in size; note: potency is the fitted concentration of half-maximal effect
Summary of the method: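 Luminescent readout of luciferin produced by CYP3A4 (20 nM) dealkylation of Luciferin-PPXE, 25 uM (its KM). NADPH-driven reaction ran 60 min at RT after 10 min compound preincubation; data scaled to 57 uM ketoconazole as 100% inhibition.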

[11] = biological target: Cytochrome P450 3A4 (Homo sapiens) (UniProt P08684); assay: qHTS Assay for Activators of Cytochrome P450 3A4 (AID 885); note: nearly all actives have a fitted effect of over 65% in size
Summary of the method: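 Activators are scored by enhanced luminescence from CYP3A4 conversion of luciferin-PPXE (25uM, equal to KM) to luciferin, after 60 min at RT with an NADPH-regenerating system.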

[12] = biological target: Cytochrome P450 2D6 (Homo sapiens) (UniProt P10635); assay: qHTS Assay for Inhibitors and Substrates of Cytochrome P450 2D6 (AID 891); note: potency is the fitted concentration of half-maximal effect; nearly all actives have a fitted effect of over 60% in size
Summary of the method: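 Luminescent read-out of luciferin formed by 5 nM human CYP2D6 demethylating 30 uM Luciferin-ME EGE (Km level) over 60 min at room temperature after NADPH regeneration addition. Data normalized to full inhibition by 1.43 uM quinidine.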

[13] = biological target: Cytochrome P450 2C19 (Homo sapiens) (UniProt P33261); assay: qHTS Assay for Inhibitors and Substrates of Cytochrome P450 2C19 (AID 899); note: potency is the fitted concentration of half-maximal effect; nearly all actives have a fitted effect of over 60% in size
Summary of the method: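 Signal comes from luciferase acting on luciferin released by CYP2C19-mediated hydroxylation of Luciferin-H EGE, 10uM (KM). Assay mix: 5nM enzyme, 50mM KPO4; 60 min at 37C with NADPH regeneration. Data normalized against 57uM ketoconazole.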

[14] = biological target: Dual specificity protein kinase CLK4 (Homo sapiens) (UniProt Q9HAZ1); assay: qHTS Assay for Inhibitors of CDC-like Kinase 4 (Kinase-Glo Assay) (AID 1770); note: nearly all actives have a fitted effect of over 65% in size; note: potency is the fitted concentration of half-maximal effect
Summary of the method: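 25 nM Clk4 with 100 uM RS repeat peptide and 1 uM ATP (final) in Tris pH7.5, 10 mM MgCl2, 4.5 h at room temperature. Remaining ATP measured by Kinase-Glo luciferase luminescence.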

[15] = biological target: Dual specificity protein kinase CLK4 (Homo sapiens) (UniProt Q9HAZ1); assay: qHTS Assay for Inhibitors of CDC-like Kinase 4 (ADP-Glo Assay) (AID 1771); note: nearly all actives have a fitted effect of over 70% in size; note: potency is the fitted concentration of half-maximal effect
Summary of the method: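 In this ADP-Glo format, 1 uM ATP and 100 uM RS peptide served as substrates for 25 nM Clk4 in Mg2+/EGTA/DTT/Triton buffer; reactions ran 1 hr at room temperature before luminescent ADP quantification.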

[16] = Primary qHTS for small molecule stabilizers of the endoplasmic reticulum resident proteome: Secreted ER Calcium Modulated Protein (SERCaMP) assay (AID 1508630); note: % is set by controls: 0 for no effect and ±100 for the full control effect
Summary of the method: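 The SH-SY5Y reporter protocol was run at 3 concentrations up to 38.3 uM (primary) or 11 concentrations (follow-up): 16 h compound, 100 nM thapsigargin for 4 h, then extracellular luciferase luminescence.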

[17] = qHTS Assay for Identification of Small Molecule Agonists for Hypoxia Response Element Signaling Pathway (AID 914; active = well fitted activation curve with a large enough effect in the signal ratio, with a control signal flat, not every such curve was filed as active; the % refers to the signal ratio; note: potency is the fitted concentration of half-maximal effect); conditions: ME-180 (cervical carcinoma) HRE-bla reporter, beta-lactamase ratio, CoCl2, 17 h; activation: active compounds read high
Summary of the method: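 A beta-lactamase reporter under hypoxia response element control in ME-180 cells served as the system. Compound titrations plus EC50 CoCl2 ran 17 h at 37 degrees Celsius; AC50 values were fitted from %Activity.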

[18] = biological target: Dual specificity protein kinase CLK4 (Homo sapiens) (UniProt Q9HAZ1); assay: qHTS Assay for Inhibitors of CDC-like Kinase 4 (ADP-FP Assay) (AID 1795);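 note: recombinant human CLK4 phosphorylating RS repeat peptide at 1 µM ATP; % is set by controls: 0 for no effect and ±100 for the full control effect; nearly all actives have a fitted effect of over 60% in size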
Summary of the method: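 Recombinant Clk4 (6.25 nM) phosphorylated 100 uM RS repeat peptide with 1 uM ATP in 25 mM Tris pH 7.5, 10 mM MgCl2, 0.5 mM EGTA, 2.5 mM DTT, 0.01% Triton X-100 for 1 h. ADP was detected by Transcreener ADP2 competitive fluorescence polarization after 30 min at room temperature.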

[19] = biological target: Ubiquitin carboxyl-terminal hydrolase 1 (Homo sapiens) (UniProt O94782); assay: Inhibitors of USP1/UAF1: Pilot qHTS (AID 504865); note: nearly all actives have a fitted effect of over 35% in size; note: potency is the fitted concentration of half-maximal effect
Summary of the method: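 USP1/UAF1 complex at 1 nM preincubated 15 min at room temperature with compound, then Ub-Rho substrate added at 150 nM final. Fluorescence (480/540 nm) read kinetically in 50 mM HEPES pH 7.8, 0.5 mM EDTA, 1 mM TCEP, 0.1 mg/ml BSA, 0.01% Tween-20.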

3',5'-cyclic-AMP phosphodiesterase 4B (Homo sapiens), sequence (Q07343 whole entry, looked up): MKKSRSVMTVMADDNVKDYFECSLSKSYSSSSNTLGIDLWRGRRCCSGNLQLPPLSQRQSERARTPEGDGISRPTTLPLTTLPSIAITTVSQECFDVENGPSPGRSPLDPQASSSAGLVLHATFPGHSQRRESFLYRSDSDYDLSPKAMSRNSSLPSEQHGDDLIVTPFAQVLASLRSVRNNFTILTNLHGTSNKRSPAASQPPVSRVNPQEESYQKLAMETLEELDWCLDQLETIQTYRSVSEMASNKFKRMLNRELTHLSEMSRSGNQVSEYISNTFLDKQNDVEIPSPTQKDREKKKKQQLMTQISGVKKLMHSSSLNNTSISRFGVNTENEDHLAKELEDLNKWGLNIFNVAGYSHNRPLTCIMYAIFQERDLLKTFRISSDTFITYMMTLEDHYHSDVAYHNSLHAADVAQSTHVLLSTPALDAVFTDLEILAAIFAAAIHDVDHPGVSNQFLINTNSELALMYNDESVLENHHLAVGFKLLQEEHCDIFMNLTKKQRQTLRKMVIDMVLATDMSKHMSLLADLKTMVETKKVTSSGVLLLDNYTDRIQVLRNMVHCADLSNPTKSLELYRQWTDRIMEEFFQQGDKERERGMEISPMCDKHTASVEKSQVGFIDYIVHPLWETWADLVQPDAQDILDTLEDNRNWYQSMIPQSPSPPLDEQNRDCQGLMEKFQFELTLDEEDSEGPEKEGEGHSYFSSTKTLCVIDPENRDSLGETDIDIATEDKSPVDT
Cytochrome P450 3A4 (Homo sapiens), sequence (P08684 whole entry, looked up): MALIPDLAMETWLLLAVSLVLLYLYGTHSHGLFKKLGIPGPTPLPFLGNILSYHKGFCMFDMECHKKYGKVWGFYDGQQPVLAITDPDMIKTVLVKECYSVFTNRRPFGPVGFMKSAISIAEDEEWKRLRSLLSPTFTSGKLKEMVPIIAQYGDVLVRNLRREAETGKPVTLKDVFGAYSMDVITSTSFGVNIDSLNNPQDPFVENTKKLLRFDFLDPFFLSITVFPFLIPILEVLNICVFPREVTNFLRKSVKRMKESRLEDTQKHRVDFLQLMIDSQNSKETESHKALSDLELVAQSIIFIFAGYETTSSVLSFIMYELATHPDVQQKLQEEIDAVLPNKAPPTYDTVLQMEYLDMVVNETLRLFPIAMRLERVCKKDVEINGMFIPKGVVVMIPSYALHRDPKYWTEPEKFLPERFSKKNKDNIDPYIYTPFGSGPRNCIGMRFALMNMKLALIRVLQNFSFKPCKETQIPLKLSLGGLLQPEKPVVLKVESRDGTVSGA
Cytochrome P450 1A2 (Homo sapiens), sequence (P05177 whole entry, looked up): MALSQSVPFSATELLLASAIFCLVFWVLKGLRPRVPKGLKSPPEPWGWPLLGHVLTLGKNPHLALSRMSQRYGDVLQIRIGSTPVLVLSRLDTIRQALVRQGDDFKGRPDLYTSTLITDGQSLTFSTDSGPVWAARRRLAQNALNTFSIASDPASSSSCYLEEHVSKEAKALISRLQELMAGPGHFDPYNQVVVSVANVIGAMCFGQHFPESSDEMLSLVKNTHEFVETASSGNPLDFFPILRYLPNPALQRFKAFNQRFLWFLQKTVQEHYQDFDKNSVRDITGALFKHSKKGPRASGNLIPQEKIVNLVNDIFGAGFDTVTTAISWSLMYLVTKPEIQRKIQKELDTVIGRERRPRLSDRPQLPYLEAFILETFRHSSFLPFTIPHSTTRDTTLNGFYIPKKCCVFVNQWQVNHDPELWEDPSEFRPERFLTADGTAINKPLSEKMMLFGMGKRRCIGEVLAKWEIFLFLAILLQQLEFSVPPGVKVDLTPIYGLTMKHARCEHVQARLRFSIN
Cytochrome P450 2C19 (Homo sapiens), sequence (P33261 whole entry, looked up): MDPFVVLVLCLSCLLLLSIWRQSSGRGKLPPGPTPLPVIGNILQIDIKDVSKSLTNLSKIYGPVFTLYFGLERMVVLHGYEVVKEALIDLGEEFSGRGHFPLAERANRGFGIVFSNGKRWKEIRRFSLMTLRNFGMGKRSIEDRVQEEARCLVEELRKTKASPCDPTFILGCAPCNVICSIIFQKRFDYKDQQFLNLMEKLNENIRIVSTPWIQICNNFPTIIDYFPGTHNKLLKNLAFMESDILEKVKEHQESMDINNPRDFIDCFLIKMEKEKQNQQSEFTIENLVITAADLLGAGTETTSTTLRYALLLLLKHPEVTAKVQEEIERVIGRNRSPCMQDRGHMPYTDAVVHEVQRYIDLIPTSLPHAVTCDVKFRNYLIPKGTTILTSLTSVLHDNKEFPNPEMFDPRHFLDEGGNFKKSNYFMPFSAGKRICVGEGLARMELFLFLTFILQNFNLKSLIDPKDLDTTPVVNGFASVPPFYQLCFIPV
Dual specificity protein kinase CLK4 (Homo sapiens), sequence (Q9HAZ1 whole entry, looked up): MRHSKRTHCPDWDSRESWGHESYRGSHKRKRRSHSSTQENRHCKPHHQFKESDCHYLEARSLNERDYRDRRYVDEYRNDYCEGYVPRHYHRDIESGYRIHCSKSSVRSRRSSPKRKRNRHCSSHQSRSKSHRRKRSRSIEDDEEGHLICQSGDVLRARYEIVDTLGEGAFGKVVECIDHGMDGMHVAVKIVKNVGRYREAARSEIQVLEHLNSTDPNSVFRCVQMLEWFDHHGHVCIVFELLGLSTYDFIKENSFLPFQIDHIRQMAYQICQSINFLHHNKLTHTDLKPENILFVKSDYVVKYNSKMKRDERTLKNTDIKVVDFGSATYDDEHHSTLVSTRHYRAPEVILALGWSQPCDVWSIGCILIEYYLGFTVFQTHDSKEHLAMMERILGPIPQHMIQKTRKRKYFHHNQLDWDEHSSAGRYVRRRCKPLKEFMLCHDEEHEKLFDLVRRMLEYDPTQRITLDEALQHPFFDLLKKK
Lysosomal acid glucosylceramidase (Homo sapiens), sequence (P04062 whole entry, looked up): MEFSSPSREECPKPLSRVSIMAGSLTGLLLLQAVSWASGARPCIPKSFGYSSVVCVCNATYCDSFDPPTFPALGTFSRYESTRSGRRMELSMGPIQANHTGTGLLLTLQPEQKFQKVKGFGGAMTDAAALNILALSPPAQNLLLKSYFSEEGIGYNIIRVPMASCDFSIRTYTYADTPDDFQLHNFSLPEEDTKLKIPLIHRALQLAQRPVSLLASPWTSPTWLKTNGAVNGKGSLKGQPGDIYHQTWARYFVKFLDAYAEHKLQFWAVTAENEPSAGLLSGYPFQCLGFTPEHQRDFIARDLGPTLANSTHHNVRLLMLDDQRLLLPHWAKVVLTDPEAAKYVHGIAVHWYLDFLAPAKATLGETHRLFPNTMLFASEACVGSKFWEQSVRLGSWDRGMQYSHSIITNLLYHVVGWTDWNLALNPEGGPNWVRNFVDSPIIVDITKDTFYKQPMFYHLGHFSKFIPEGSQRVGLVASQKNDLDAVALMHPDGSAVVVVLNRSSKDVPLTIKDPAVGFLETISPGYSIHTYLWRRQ
Glucocorticoid receptor (Homo sapiens), sequence (P04150 whole entry, looked up, the tested form may be a part): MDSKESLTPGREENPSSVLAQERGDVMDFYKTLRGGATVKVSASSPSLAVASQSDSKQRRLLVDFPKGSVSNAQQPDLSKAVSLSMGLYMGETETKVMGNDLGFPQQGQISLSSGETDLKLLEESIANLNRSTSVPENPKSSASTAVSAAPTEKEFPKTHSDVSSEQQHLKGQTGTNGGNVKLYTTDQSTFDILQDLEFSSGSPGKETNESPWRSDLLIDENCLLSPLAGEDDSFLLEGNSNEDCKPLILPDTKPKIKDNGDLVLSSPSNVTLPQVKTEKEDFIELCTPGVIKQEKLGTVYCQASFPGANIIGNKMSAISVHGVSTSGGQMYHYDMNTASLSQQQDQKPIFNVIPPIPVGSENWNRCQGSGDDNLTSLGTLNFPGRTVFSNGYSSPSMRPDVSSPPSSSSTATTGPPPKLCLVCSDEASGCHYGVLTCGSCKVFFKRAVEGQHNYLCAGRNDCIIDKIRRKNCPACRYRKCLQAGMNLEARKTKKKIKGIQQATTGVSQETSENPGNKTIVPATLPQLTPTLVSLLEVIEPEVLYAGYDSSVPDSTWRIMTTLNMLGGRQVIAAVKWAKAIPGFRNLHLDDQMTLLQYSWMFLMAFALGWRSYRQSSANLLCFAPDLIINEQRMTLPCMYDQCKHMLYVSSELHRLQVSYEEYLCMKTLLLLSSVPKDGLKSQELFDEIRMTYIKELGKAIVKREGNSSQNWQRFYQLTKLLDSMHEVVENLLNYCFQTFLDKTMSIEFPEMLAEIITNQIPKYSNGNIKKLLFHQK
Ubiquitin carboxyl-terminal hydrolase 1 (Homo sapiens), sequence (O94782 whole entry, looked up): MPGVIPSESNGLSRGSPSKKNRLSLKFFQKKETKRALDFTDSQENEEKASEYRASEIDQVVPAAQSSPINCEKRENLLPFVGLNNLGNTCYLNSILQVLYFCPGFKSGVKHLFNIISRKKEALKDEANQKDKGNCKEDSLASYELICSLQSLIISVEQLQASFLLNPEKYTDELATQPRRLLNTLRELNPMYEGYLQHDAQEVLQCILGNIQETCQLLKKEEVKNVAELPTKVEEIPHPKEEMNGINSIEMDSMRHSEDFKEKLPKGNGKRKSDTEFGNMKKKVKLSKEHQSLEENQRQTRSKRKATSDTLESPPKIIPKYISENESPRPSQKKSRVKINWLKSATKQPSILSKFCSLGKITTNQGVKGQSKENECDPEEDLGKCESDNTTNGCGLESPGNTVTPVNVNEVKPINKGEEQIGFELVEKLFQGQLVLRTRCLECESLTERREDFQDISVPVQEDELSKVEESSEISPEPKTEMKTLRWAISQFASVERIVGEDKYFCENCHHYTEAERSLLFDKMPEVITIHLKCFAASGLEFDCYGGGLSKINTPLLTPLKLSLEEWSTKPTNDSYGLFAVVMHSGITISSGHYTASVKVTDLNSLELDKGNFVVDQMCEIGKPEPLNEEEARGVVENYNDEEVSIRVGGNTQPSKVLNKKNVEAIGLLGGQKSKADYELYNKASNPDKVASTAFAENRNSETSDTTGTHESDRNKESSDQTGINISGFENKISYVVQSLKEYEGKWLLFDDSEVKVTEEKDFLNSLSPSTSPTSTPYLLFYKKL

COc1cccc(-c2nccc(NCc3ccccc3OC)n2)c1
inactive: Potency [1] > 11.4 µM | activity change, negative = inhibition [2] -18.4% | activity change, negative = inhibition [4] 11.8% | activity, negative = inhibition [5] -8.4% | Potency [6] > 46 µM | Potency [7] > 46 µM | Potency [8] | Potency [9] | Potency [11] | outcome [16]
active: Potency [3] 1.26 µM | Potency [10] 2.51 µM | Potency [12] 0.398 µM | Potency [13] 5.01 µM | Potency [14] 22.4 µM | Potency [15] 14.1 µM

Cn1c(=O)c(-c2cc(F)cc(F)c2)nc2cnc(N3CCNCC3)nc21
active: Potency [17] 3.16 µM
inactive: Potency [6] > 9.22 µM | Potency [7] > 46 µM | Potency [8] | Potency [9] | Potency [11] | Potency [14] | Potency [15] | Potency [18] | Potency [19] | outcome [16]

CN(C)c1ccc(-c2cncnc2-n2ccnc2)cc1
active: Potency [3] 2.51 µM | Potency [10] 2.51 µM | Potency [13] 3.98 µM | Potency [14] 14.1 µM | Potency [15] 25.1 µM
inactive: Potency [1] > 11.4 µM | activity change, negative = inhibition [2] -3.44% | activity change, negative = inhibition [4] 4.48% | activity, negative = inhibition [5] 10.2% | Potency [6] > 46 µM | Potency [7] > 46 µM | Potency [8] | Potency [9] | Potency [11] | Potency [19] | outcome [16]

CN(C)c1ncc2nc(-c3ccc(Cl)cc3)c(=O)n(Cc3ccc(F)cc3)c2n1
inactive: Potency [1] > 11.4 µM | Potency [6] > 9.22 µM | Potency [7] > 46 µM | Potency [8] | Potency [9] | Potency [10] | Potency [14] | Potency [15] | outcome [16]
active: activity change, negative = inhibition [2] 115% [activator] | Potency [3] 5.01 µM | activity change, negative = inhibition [4] 137% [activator] | Potency [17] 1.26 µM

c1cncc(-c2cc(NCc3cccs3)ncn2)c1
inactive: Potency [1] > 11.4 µM | activity change, negative = inhibition [2] 19% | activity change, negative = inhibition [4] 11.4% | activity, negative = inhibition [5] 7.74% | Potency [6] > 46 µM | Potency [7] > 46 µM | Potency [8] | Potency [9] | Potency [11] | Potency [19] | outcome [16]
active: Potency [3] 1 µM | Potency [10] 2.51 µM | Potency [14] 25.1 µM | Potency [15] 28.2 µM

CN1CCN(c2ncc3ncc(=O)n(CCc4ccccc4)c3n2)CC1
inactive: Potency [1] > 11.4 µM | activity change, negative = inhibition [2] -5.68% | activity change, negative = inhibition [4] -2.1% | activity, negative = inhibition [5] 9.6% | Potency [6] > 9.22 µM | Potency [7] > 46 µM | Potency [8] | Potency [9] | Potency [11] | Potency [19] | outcome [16]
active: Potency [3] 3.98 µM | Potency [13] 6.31 µM | Potency [14] 25.1 µM | Potency [15] 15.8 µM

N#Cc1ccccc1-c1ccc2ncnc(NC3CC3)c2c1
active: Potency [3] 0.1 µM | Potency [10] 2 µM | Potency [14] 6.31 µM | Potency [15] 5.62 µM
inactive: Potency [1] > 11.4 µM | activity change, negative = inhibition [2] -12.1% | activity change, negative = inhibition [4] 21.2% | Potency [6] > 46 µM | Potency [7] > 46 µM | Potency [8] | Potency [11] | Potency [19] | outcome [16]

COc1cccc(-c2nc(NCc3cccs3)c3ccccc3n2)c1
inactive: Potency [1] > 11.4 µM | activity change, negative = inhibition [2] 9.31% | activity change, negative = inhibition [4] -22.6% | activity, negative = inhibition [5] -12.6% | Potency [6] > 46 µM | Potency [7] > 46 µM | Potency [8] | Potency [11] | outcome [16]
active: Potency [3] 0.316 µM | Potency [10] 3.16 µM | Potency [13] 3.16 µM | Potency [14] 17.8 µM | Potency [15] 15.8 µM | Potency [19] 20 µM

CN(C)c1ccc(-c2cncnc2N(C)Cc2ccco2)cc1
inactive: Potency [1] > 11.4 µM | activity change, negative = inhibition [2] -22.2% | activity change, negative = inhibition [4] -8.48% | activity, negative = inhibition [5] -5.82% | Potency [6] > 46 µM | Potency [7] > 46 µM | Potency [11] | Potency [19] | outcome [16]
active: Potency [3] 0.631 µM | Potency [10] 0.631 µM | Potency [13] 0.251 µM | Potency [14] 15.8 µM | Potency [15] 17.8 µM

COc1cccc(-c2cncnc2NCc2cccc(C)c2)c1
inactive: Potency [1] > 11.4 µM | activity change, negative = inhibition [2] -11.8% | activity change, negative = inhibition [4] -0.339% | activity, negative = inhibition [5] -10.4% | Potency [6] > 46 µM | Potency [7] > 46 µM | Potency [8] | Potency [11] | Potency [19] | outcome [16]
active: Potency [3] 2 µM | Potency [10] 0.398 µM | Potency [13] 0.794 µM | Potency [14] 31.6 µM | Potency [15] 25.1 µM

Cc1cccc(CNc2ncncc2-c2cccnc2)c1
active: Potency [3] 0.794 µM | Potency [10] 0.631 µM
inactive: Potency [1] > 11.4 µM | activity change, negative = inhibition [2] 11.8% | activity change, negative = inhibition [4] 12% | activity, negative = inhibition [5] 10.4% | Potency [6] > 46 µM | Potency [7] > 46 µM | Potency [8] | Potency [9] | Potency [11] | Potency [14] | Potency [15] | Potency [19] | outcome [16]

COc1cccc(-c2cc(NCc3ccccc3)ncn2)c1
inactive: Potency [1] > 11.4 µM | activity change, negative = inhibition [2] -18.4% | activity change, negative = inhibition [4] 13.6% | activity, negative = inhibition [5] -5.77% | Potency [6] > 46 µM | Potency [7] > 46 µM | Potency [8] | Potency [11] | Potency [19] | outcome [16]
active: Potency [3] 2 µM | Potency [13] 7.94 µM | Potency [14] 15.8 µM | Potency [15] 28.2 µM
